Laboratory results from PubChem BioAssay.
Where “and” joins values, the source holds several entries; their conditions need not be identical. Equal entries are not always repeated. Calls of active or inactive are those of the source.

Tests used:
[1] = molecular target: Albumin (Bos taurus) (UniProt P02769); assay: compounds binding labelled BSA control protein – biochemical, small-molecule microarray, Alexa647 label, 635/667 nm fluorescence, artefact control for SMM control protein annotation, profiling panel (AID 1118); details: BSA-A647 binding, fluorescence 635 nm, higher = more signal;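 further: score merges 667 nm emission intensity and signal-to-noise per printed compound spot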
[2] = probe aXIP binding to arrayed compounds – biochemical, NeuroSMM set, 635/667 nm fluorescence, primary screen (AID 1119); details: small-molecule microarray, higher = more signal, called active from +8 up or from −8 down;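 further: probe is the protein aXip251-270 applied at 1 µg/mL to compound-printed slides; binding of probe to printed compounds measured as 667 nm fluorescence plus signal to noise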
[3] = probe aNOTCH3 binding on compound microarray – biochemical, small-molecule microarray, 635/667 nm fluorescence, primary screen (AID 1120); details: higher = more signal;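 further: probe is a biotin-tagged antibody raised against NOTCH3 rather than NOTCH3 protein; score merges spot fluorescence near 667 nm with spot signal to noise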
[4] = probe aNOTCH2 binding on compound microarray – biochemical, small-molecule microarray, 635/667 nm fluorescence, primary screen (AID 1121); details: higher = more signal;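 further: score merges feature fluorescence read at 667 nm with its signal to noise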
[5] = molecular target: Carbonic anhydrase 2 (Homo sapiens) (UniProt P00918); assay: compounds binding carbonic anhydrase 2 – biochemical, small-molecule microarray, Alexa647-labelled CAII, profiling panel (AID 1122); details: CAII-A647 binding fluorescence, higher = more signal
[6] = COS7 lysate on small-molecule microarray, probe aHis, 635 nm (AID 1123); details: COS7 cell lysate, fluorescence, higher = more signal;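 further: z-score combines 667nm fluorescence intensity with signal-to-noise per printed compound spot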
[7] = probe aLAP1 signal on lysate-treated microarray – cell lysate, small-molecule microarray, COS7 lysate, primary screen (AID 1124); details: probe aLAP1, fluorescence, higher = more signal;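 further: lysate comes from COS7 cells expressing LAP1 and is applied at 0.3 µg/mL; score merges spot fluorescence near 667 nm with signal-to-noise over triplicate slides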
[8] = test system: Sam68 (KHDRBS1); assay: compounds binding KHDRBS1 protein – biochemical, small-molecule microarray, 635 nm fluorescence, primary screen (AID 1125); details: higher = more signal;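 further: score merges 667 nm channel intensity with signal to noise over triplicate slides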
[9] = test system: Chordin-like protein 2 (CHRDL2); assay: compounds binding chordin-like 2 – biochemical, small-molecule microarray, 635 nm fluorescence, primary screen (AID 1126); details: fluorescence 635 nm, higher = more signal;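 further: printed compound slides probed with Chrdl2 protein at 4 µg/mL for 1 h at 4 C; score merges 667 nm emission intensity with signal to noise over three replicate slides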
[10] = molecular target: Concanavalin-A (Canavalia ensiformis) (UniProt P02866); assay: compounds binding concanavalin A lectin – biochemical, small-molecule microarray, Alexa647 label, 635 nm, artefact control for SMM control protein annotation, primary screen (AID 1127); details: ConA-A647 binding fluorescence, higher = more signal;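 further: z combines 667 nm emission intensity with signal-to-noise across three replicate slides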
Chain of Concanavalin-A (Canavalia ensiformis) (P02866 whole entry, looked up): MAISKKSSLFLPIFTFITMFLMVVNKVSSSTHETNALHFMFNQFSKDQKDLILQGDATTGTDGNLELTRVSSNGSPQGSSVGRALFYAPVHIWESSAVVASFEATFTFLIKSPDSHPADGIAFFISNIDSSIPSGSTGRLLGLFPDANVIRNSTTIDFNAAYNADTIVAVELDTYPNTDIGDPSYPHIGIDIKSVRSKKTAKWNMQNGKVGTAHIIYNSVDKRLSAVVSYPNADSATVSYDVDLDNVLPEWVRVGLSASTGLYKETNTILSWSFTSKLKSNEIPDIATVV

Chain of Albumin (Bos taurus) (P02769 whole entry, looked up): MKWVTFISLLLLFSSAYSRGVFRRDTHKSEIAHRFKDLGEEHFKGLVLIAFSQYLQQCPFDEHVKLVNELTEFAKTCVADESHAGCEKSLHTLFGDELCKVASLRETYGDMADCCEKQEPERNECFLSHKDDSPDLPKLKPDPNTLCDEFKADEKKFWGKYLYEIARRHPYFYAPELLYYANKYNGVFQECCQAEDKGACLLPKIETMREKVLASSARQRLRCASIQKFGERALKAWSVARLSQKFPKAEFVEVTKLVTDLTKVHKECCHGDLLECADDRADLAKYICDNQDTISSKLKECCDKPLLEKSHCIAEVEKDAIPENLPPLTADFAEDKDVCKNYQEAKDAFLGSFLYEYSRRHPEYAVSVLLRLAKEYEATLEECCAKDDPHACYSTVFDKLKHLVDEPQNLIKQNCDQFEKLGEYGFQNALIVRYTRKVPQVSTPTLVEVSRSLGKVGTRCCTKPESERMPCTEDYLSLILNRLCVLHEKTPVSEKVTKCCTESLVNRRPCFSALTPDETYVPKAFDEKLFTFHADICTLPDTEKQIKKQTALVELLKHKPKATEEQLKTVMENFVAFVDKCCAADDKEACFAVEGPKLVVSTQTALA

SMILES	composite z-score [1]	composite Z-score [2]	composite z-score [3]	composite z-score [4]	composite z-score [5]	composite z-score [6]	composite z-score [7]	composite z-score [8]	composite z-score [9]	composite z-score [10]
CC(C)C(=O)N[C@@H]1CCCN1C(=O)C=Cc1ccccc1	-0.0317	1.05 (inactive)	0.0271	-0.14	-0.0483	0.251	-0.086	0.806	0.933	0.315
C[N+](C)(C)CCCCCCNC(=O)[C@@H]1C[C@@H]2C(=O)N[C@@H](CCCC[N+](C)(C)C)C(=O)N2[C@@H]1c1ccc(O)cc1	-0.595 and 0.0621	0.722 (inactive) and 0.318 (inactive)	-0.0918 and 0.0016	-0.164 and -0.147	0.747 and 0.82	-0.251 and 0.233	0.774 and 0.322	-0.351 and 0.428	0.952 and 0.671	0.197 and 0.299
CO[C@H]1COC(=O)CC=C[C@@H](C)COC(=O)[C@H](CCSC)NC(=O)CC=C[C@@H]1C	-1.57 and -1.06	2.77 (inactive) and 1.61 (inactive)	0.0311 and -0.0043	-0.0942 and -0.0241	-0.407 and -0.489	-0.335 and -0.552	0.383 and -1.41	0.982 and 1.31	1.54 and 1.65	-0.773 and -2.15
CC(=O)OC[C@H]1O[C@H](C#CC(C)(C)C)C=C[C@@H]1OC(C)=O	0.895	-0.0921 (inactive)	0.116	-0.0649	0.813	1.6	0.164	1.22	0.411	1.09
CC(CO)N1C(=O)[C@@H]2C3C(=O)OCCC=C[C@H]3OC23C=CCN(Cc2ccccc2)C(=O)[C@@H]13 (stereo not given in full)	-0.561 and -0.652	0.0931 (inactive) and -0.171 (inactive)	-0.207 and -0.136	-0.174 and -0.133	0.84 and 0.944	-0.205 and 0.481	0.716 and 0.0818	-0.0818 and -0.239	-0.927 and -0.898	-1.3 and -1.38
C=C[C@@H](C)[C@@H](O)c1ccc(OCCO)cc1	-0.342 and 0.259	0.142 (inactive) and -0.0636 (inactive)	-0.701 and -0.608	-0.153 and -0.199	0.8 and 0.731	-0.217 and -0.451	-0.262 and -0.524	-0.97 and -0.832	-3.22 and -2.09	-1.86 and -0.87
C=CCN(Cc1ccccc1)C(=O)C(c1cccs1)N(C(=O)/C=C\C(=O)O)c1ccc(CCO)cc1 (stereo not given)	-0.047 and 0.278	-0.18 (inactive) and -0.296 (inactive)	-0.532 and -0.475	-0.213 and -0.2	0.824 and 0.335	-0.577 and -0.107	-0.0165 and -0.602	-0.581 and -1.13	-2.94 and -1.92	-0.772 and -0.564
C=CCN(CCCC)C(=O)C1N(c2c(Cl)cccc2CO)C(=O)C2C(C(=O)O)C3C=CC21O3 (stereo not given)	-0.817 and -0.128	-0.533 (inactive) and 0.273 (inactive)	-0.408 and 0.539	-0.173 and 0.608	-0.748 and 0.955	-0.455 and 1.89	-0.111 and -0.125	-0.818 and -1	-1.4 and -1.99	-1.69 and -2.68
CN1C(=O)C2CC=C([C@H]3Oc4ccccc4S(=O)(=O)N4CCC[C@@H]34)CC2C1=O (stereo not given in full)	-0.75 and -0.505	0.183 (inactive) and -0.213 (inactive)	-0.182 and -0.173	-0.14 and -0.084	-0.296 and -0.322	-0.616 and -0.564	0.892 and -0.263	-1.08 and -1.56	-0.144 and 0.153	-0.476 and -1.05
COC(=O)C1=C2N(Cc3ccccc3)C(C)=C(C(=O)OC)[C@@H](c3ccccc3)N2C(=O)[C@](O)(C(=O)OC)C1	0.514 and -0.0136	0.606 (inactive) and 0.656 (inactive)	0.0349 and -0.063	-0.171 and -0.0476	0.416 and -0.0902	0.877 and -0.0061	-0.109 and 0.809	0.776 and 0.133	0.392 and 0.77	0.712 and -0.0245
COC(=O)[C@@]1(Cc2ccccc2)[C@H]2c3cc(C(=O)N(C)C)n(C[C@H](O)CO)c3C[C@H]2CN1C(=O)c1ccccc1	0.4 and 1.14	-0.506 (inactive) and -0.574 (inactive)	0.0208 and 0.52	0.0538 and 0.261	0.897 and 0.841	3.13 and 1.27	0.562 and 0.966	-0.278 and -0.421	-0.138 and -0.519	-0.148 and -0.0788
C=CCN(C(=O)C(c1cccs1)N(C(=O)/C=C\C(=O)O)C(C)(C)CO)c1ccc(OC)cc1 (stereo not given)	-0.427 and -0.637	-0.431 (inactive) and -0.215 (inactive)	-0.298 and -0.219	-0.143 and -0.133	0.937 and 0.938	1.72 and 0.0237	0.92 and 1.17	-0.294 and -0.786	-1.74 and -0.727	-0.692 and -0.93
Cc1cc2c(nc1C)CCCN2CC(C)ON=C[C@@H](C)[C@H](OCc1ccccc1)C(C)C (stereo not given in full)	-0.69	0.339 (inactive)	0.0642	-0.0596	-0.345	0.0869	-0.442	-1.3	0.173	-0.804
C=CCN(CCCCC)C(=O)C1N(c2c(Cl)cccc2CO)C(=O)C2C(C(=O)O)C3C=CC21O3 (stereo not given)	-1.16 and -0.735	-0.823 (inactive) and 0.131 (inactive)	-0.508 and -0.548	-0.245 and -0.184	0.846 and 0.315	-0.115 and -0.621	-0.0989 and -0.178	-0.331 and -0.297	-2.24 and -2.28	-1.5 and -0.938
COC(=O)[C@@]1(Cc2ccc(F)cc2)[C@H]2c3cc(C(=O)N4CCCC4)n(Cc4c(CO)[nH]cc(C)c4=O)c3C[C@H]2CN1C(=O)c1ccccc1	1.07 and 0.247	0.418 (inactive) and 0.724 (inactive)	1.28 and 0.355	0.908 and 0.11	0.439 and 0.769	2.88 and 2.95	0.614 and 0.478	-0.201 and 0.623	-0.114 and -0.367	0.196 and 0.0402
C=CCN(Cc1ccccc1)C(=O)C(c1cccs1)N(C(=O)/C=C\C(=O)O)c1c(Cl)cccc1CO (stereo not given)	-0.248 and -1.84	0.0723 (inactive) and -1.07 (inactive)	-0.437 and -0.491	-0.155 and -0.0772	-0.393 and -0.843	-0.665 and -0.537	-0.657 and -0.277	-0.84 and -2.12	-1.64 and -2.62	-1.52 and -1.86
